The source of these data is PubChem BioAssay AID687038 (Broad Institute, 2013).

Active and inactive are the calls of the source.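 Rule for the calls: active = curve showing a falling signal whose half-maximal concentration is at most twice the top valid dose; inconclusive = flat curve with a moderate drop, or an unreliable fit; inactive = the rest.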

This experiment is described as follows: miR-21 levels after miR-122 inhibitor treatment, dose response, selectivity assay for miR-122 inhibitor project, cell-based, Huh7, RT-qPCR, dry powder (AID 687038). The conditions noted are these: Huh7 miR-21 levels, qRT-PCR, 48 h; series mostly up to 35 µM. In general terms: In qPCR the cycle at which signal appears reflects the starting amount.
Take `CO[C@@H]1CN(C)C(=O)c2cc(NS(=O)(=O)c3ccc(Oc4ccccc4)cc3)ccc2OC[C@H](C)NC[C@@H]1C`: the call was inactive.
As to `Nc1ccc(Oc2ccc(Br)cc2)cc1`, the outcome was inactive.
`CCCC#Cc1ccc2c(c1)O[C@H](CN(C)C(=O)COC)[C@H](C)CN([C@@H](C)CO)S2(=O)=O`: the call was inactive.
Turning to `CCCCN(CCCC)C(=O)CN(C)S(=O)(=O)c1ccc2c(c1)n(C)c(=O)c(=O)n2C`, the outcome was inactive.
For `C[C@@H]1CN([C@@H](C)CO)S(=O)(=O)c2ccc(C#Cc3ccncc3)cc2O[C@@H]1CN(C)C(=O)C1CCOCC1` the value was “inactive”; for `COc1ccc(S(=O)(=O)N(C)C[C@@H]2Oc3ncc(/C=C/c4ccccc4)cc3C(=O)N([C@@H](C)CO)C[C@@H]2C)cc1`, “inactive”; for `CNC[C@@H]1Oc2cc(C#CC3CCCCC3)ccc2S(=O)(=O)N([C@@H](C)CO)C[C@@H]1C`, “inactive”.
`C[C@H]1CN([C@@H](C)CO)S(=O)(=O)c2ccc(C#Cc3ccncc3)cc2O[C@@H]1CN(C)C(=O)C1CCOCC1`: the result was inactive.
The value for `Cc1cc(C(C)(C)C)cc(S(=O)(=O)N2CCOCC2)c1C` was “inactive”; that for `Nc1ccc(Oc2ccc(Cl)cc2)cc1` was “inactive”.
`C[C@H]1CN([C@@H](C)CO)S(=O)(=O)c2ccc(C#Cc3ccncc3)cc2O[C@H]1CN(C)C(=O)C1CCOCC1`: the compound was called inactive.
The value for `Cc1cc(C(C)(C)C)cc(S(=O)(=O)NCCc2ccncc2)c1C` was “inactive”; that for `COCC(=O)N(C)C[C@H]1Oc2cc(-c3ccc(C#N)cc3)ccc2S(=O)(=O)N([C@H](C)CO)C[C@H]1C` was “inactive”; that for `CN1C(=O)c2cc(NC(=O)c3cccc(F)c3)ccc2OC[C@H]2O[C@H](CC(=O)O)CC[C@H]21` was “inactive”.
For `CCN(CC)C(=O)c1cccc(NC(=O)c2ccc(Cl)cc2Cl)c1` the value was “inactive”.
On to `CN(C)CCN1C(=O)c2cccc3cc(N)cc(c23)C1=O`, for which the result was inactive.
The value for `C[C@@H]1CN([C@@H](C)CO)S(=O)(=O)c2ccc(C#Cc3ccncc3)cc2O[C@H]1CN(C)C(=O)C1CCOCC1` was “inactive”; that for `O=C(Nc1ccc(-c2nc3ccccc3o2)cc1)c1cc(-n2cnnc2)ccc1Cl` was “inactive”.
On to `CCCC#Cc1ccc2c(c1)O[C@H](CN(C)C(=O)c1ccncc1)[C@H](C)CN([C@@H](C)CO)S2(=O)=O`, for which the compound was called inactive.
For `COCC(=O)N(C)C[C@H]1Oc2cc(-c3ccc(C#N)cc3)ccc2S(=O)(=O)N([C@@H](C)CO)C[C@H]1C` the value was “inactive”; for `O=C(CNCCC1=CCCCC1)Nc1ccccc1N1CCCCCC1`, “inactive”.
For `Cc1cccc(NC(=O)Nc2ccc3c(c2)C(=O)N(C)[C@@H]2CC[C@@H](CC(=O)NCc4ccccc4Cl)O[C@H]2CO3)c1` the value was “inactive”.
For `O=C(CN=C1NS(=O)(=O)c2ccccc21)Nc1ccccc1N1CCCCCC1` the value was “inactive”; for `COCC(=O)N(C)C[C@H]1Oc2cc(C#Cc3cccnc3)ccc2S(=O)(=O)N([C@H](C)CO)C[C@H]1C`, “inactive”; for `COCC(=O)N(C)C[C@@H]1Oc2ncc(-c3ccc(C#N)cc3)cc2C(=O)N([C@@H](C)CO)C[C@@H]1C`, “inactive”.
On to `O=C(NCc1ccccc1Cl)c1ccc(CNc2c(NC3CCCCC3)c(=O)c2=O)cc1`, for which the outcome was inactive.
In the case of `C[C@H](CO)N1C[C@H](C)[C@H](CN(C)C(=O)C2CCOCC2)Oc2cc(C#Cc3ccncc3)ccc2S1(=O)=O`, the compound was classed as inactive.
For `C/C=C/c1cnc2c(c1)C(=O)N([C@@H](C)CO)C[C@H](C)[C@H](CN(C)S(=O)(=O)c1ccc(OC)cc1)O2` the value was “inactive”; for `COc1ccc(-c2cnc3c(c2)C(=O)N([C@@H](C)CO)C[C@H](C)[C@H](CN(C)S(=O)(=O)c2ccc(OC)cc2)O3)cc1`, “inactive”.
For `CN1C(=O)c2cc(NC(=O)c3cccc(F)c3)ccc2OC[C@@H]2O[C@H](CC(=O)O)CC[C@@H]21` the value was “inactive”; for `CO[C@@H]1CN(C)C(=O)c2cc(NC(=O)c3ccc4c(c3)OCO4)ccc2OC[C@H](C)NC[C@@H]1C`, “inactive”.
The value for `COc1cccc(-c2ccc3c(c2)O[C@H](CN(C)C(=O)C2CCOCC2)[C@H](C)CN([C@@H](C)CO)S3(=O)=O)c1` was “inactive”.
